In the supplement of paper PMC3545927:
The list shows a part of the results. The true hit rate is not given.

Molecular target: furin, P09958
Test: furin cleavage Z-score vs untreated control; higher = more cleavage, active = 3.5 or more, inactive = 1 or less, 8 variable residues between constant flanks
How it was run: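 Furin-free reactions served as the baseline for the cleavage Z-score, which is the log read count lowess-adjusted and scaled by median absolute deviation. Counts came from released DNA, adapter-tagged by PCR and sequenced. Purified furin had cut 8-mer peptides fused to a cDNA oligonucleotide on magnetic beads during 7.5, 15 or 30 min at 1:10 enzyme:substrate.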
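Further: purified furin at 1:10 enzyme:substrate in 50 mM HEPES pH 7.5.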

Sequence of furin, P09958 (P09958 whole entry): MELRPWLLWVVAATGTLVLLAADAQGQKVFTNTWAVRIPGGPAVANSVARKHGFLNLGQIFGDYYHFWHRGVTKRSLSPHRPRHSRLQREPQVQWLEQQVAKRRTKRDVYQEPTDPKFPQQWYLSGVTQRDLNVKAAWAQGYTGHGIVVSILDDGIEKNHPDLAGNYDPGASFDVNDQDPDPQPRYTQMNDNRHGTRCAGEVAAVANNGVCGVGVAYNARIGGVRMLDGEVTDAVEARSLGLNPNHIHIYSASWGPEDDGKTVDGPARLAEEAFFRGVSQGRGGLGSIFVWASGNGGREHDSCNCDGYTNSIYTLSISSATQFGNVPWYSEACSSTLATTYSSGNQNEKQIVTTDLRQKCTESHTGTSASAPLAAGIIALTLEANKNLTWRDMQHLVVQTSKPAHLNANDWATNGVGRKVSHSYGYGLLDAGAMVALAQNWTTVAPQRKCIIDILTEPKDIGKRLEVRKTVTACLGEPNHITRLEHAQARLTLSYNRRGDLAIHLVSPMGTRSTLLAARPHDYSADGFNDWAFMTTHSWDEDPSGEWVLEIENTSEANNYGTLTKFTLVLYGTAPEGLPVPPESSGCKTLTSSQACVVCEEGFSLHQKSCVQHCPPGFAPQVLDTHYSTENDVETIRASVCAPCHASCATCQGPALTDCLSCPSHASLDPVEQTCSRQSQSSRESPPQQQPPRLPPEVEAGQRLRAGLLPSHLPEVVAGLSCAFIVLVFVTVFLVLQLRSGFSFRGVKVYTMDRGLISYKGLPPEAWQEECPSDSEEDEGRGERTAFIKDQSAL

Sequence	furin cleavage Z-score (7.5 min)	furin cleavage Z-score (15 min)	furin cleavage Z-score (30 min)
CAHAPTGSGKAGNASASA [HC775]	0.395 (inactive)	-1.05 (inactive)	-0.0524 (inactive)
CAMEGCSQHLAGNASASA [HC1716]	1.23	0.47 (inactive)	0.552 (inactive)
CAAEMEECSQAGNASASA [HC1783]	-0.835 (inactive)	2.03	-0.939 (inactive)
CASTPCSSHLAGNASASA [HC2537]	-0.548 (inactive)	-0.18 (inactive)	0.0993 (inactive)
CAEVVTSTFVAGNASASA [HC2227]	0.885 (inactive)	0.0423 (inactive)	0.809 (inactive)
CASRPSWGPTAGNASASA [HC212]	-1.22 (inactive)	0.133 (inactive)	-0.131 (inactive)
CAPSRRRKREAGNASASA [FS-1385]	13.2 (active)	15 (active)	9.92 (active)
CAYRTRRKREAGNASASA [FS-637]	9.23 (active)	8.28 (active)	6.71 (active)
CAPSPEFFTEAGNASASA [HC1219]	-1.44 (inactive)	-0.301 (inactive)	-0.0659 (inactive)
CAPTRRRWREAGNASASA [FS-1386]	5.77 (active)	5.98 (active)	7.12 (active)
CAEVAERKREAGNASASA [FS-1195]	-1.19 (inactive)	1.03	0.657 (inactive)
CAIPKARRPEAGNASASA [HC193]	-0.401 (inactive)	-0.306 (inactive)	-0.34 (inactive)
CAYRFVAPGEAGNASASA [HC910]	-0.691 (inactive)	-0.942 (inactive)	-0.913 (inactive)
CAEAEVPCHRAGNASASA [HC2443]	1.31	1.69	-0.0334 (inactive)
CAPLEVVTSTAGNASASA [HC2279]	0.247 (inactive)	0.62 (inactive)	0.87 (inactive)
CAKPAIIPDRAGNASASA [HC1006]	-0.622 (inactive)	0.0184 (inactive)	-0.00549 (inactive)
CAGAVQNEITAGNASASA [HC975]	-1.74 (inactive)	-0.537 (inactive)	-1.39 (inactive)
CAGCPPDSDAAGNASASA [HC1348]	0.143 (inactive)	-0.261 (inactive)	-1.34 (inactive)
CARQRRVAGLAGNASASA [FS-2767]	-1.21 (inactive)	-0.684 (inactive)	1.04
CARQRRSSGHAGNASASA [FS-3164]	6.61 (active)	6.83 (active)	6.04 (active)
CARQRRHPELAGNASASA [FS-2763]	2.08	1.42	4.23 (active)
CARQRRPWEPAGNASASA [FS-2366]	-0.356 (inactive)	-0.595 (inactive)	-1.76 (inactive)

Sequence	furin cleavage Z-score (7.5 min)	furin cleavage Z-score (15 min)	furin cleavage Z-score (30 min)
CARQRRSHVLAGNASASA [FS-2766]	2.3	4.17 (active)	4.75 (active)
CASRSLTPCTAGNASASA [HC719]	-0.572 (inactive)	-2.71 (inactive)	0.443 (inactive)
CANYATGNLPAGNASASA [HC242]	-0.747 (inactive)	0.727 (inactive)	-1.07 (inactive)
CAKRRRGRKSAGNASASA [FS-679]	0.804 (inactive)	2.45	1.45
CAYHFRGRRSAGNASASA [FS-1438]	8.22 (active)	8.64 (active)	7.23 (active)
CAFRRRGRRSAGNASASA [FS-1325]	7.29 (active)	7.04 (active)	5.71 (active)
CARMKRIFYRAGNASASA [FS-3162]	0.804 (inactive)	2.26	-0.0374 (inactive)
CARMKRAGRVAGNASASA [FS-1751]	5.19 (active)	5.19 (active)	5.87 (active)
CAEVVRSTWVAGNASASA [HC130]	-1.7 (inactive)	-0.333 (inactive)	-1.26 (inactive)
CAVKKRKGRVAGNASASA [FS-922]	3.3	4.91 (active)	6.5 (active)
CACVVIVGRVAGNASASA [HC1000]	0.746 (inactive)	-1.22 (inactive)	1.75
CALVNLLPAIAGNASASA [HC1100]	1.21	0.684 (inactive)	0.808 (inactive)
CARNLGKVIDAGNASASA [HC219]	-0.809 (inactive)	0.0222 (inactive)	-1.18 (inactive)
CATQGCNCSIAGNASASA [HC311]	-0.897 (inactive)	-0.922 (inactive)	-0.937 (inactive)
CARMDRVKKEAGNASASA [FS-953]	0.785 (inactive)	2.5	3.22
CAVMGRMKREAGNASASA [FS-892]	13 (active)	13.9 (active)	9.25 (active)
CAGDGRSYRGAGNASASA [FS-529]	-0.56 (inactive)	-0.653 (inactive)	-0.179 (inactive)
CAGKGRKYREAGNASASA [FS-125]	8.32 (active)	9.76 (active)	7.89 (active)
CARPRRMKREAGNASASA [FS-710]	12.1 (active)	12.6 (active)	8.41 (active)
CARKRRAKREAGNASASA [FS-1650]	13 (active)	13.6 (active)	9.6 (active)
CARPRRTKKTAGNASASA [DV3]	0.136 (inactive)	1.59	1.15
